Screening data as filed in PubChem.
An excerpt weighted towards active compounds, which were near 11% of everything screened.
HCV inh – qHTS Assay for Inhibitors of Hepatitis C Virus (HCV); AID 651820, 2012; 340,000 compounds, 3.4% hits; Huh7.5.1 HCVcc-Cre infection, luciferase reporter, 44 h; Potency, µM (highest dose often 41.8 µM), without a hit: at the highest dose activity change, negative = inhibition, most hits filed as inhibitors
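Antiviral activity was scored by luciferase reporter output from cells infected with HCVcc-Cre (~0.5 moi) in presence of compound, 44 h infection period, cells seeded 1,000/well 4 h prior.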
AmpC inh detg – qHTS Inhibitors of AmpC Beta-Lactamase (assay with detergent); AID 485294, 2010; Potency, µM (titrated, usually from 114 µM), for the others: at the top dose activity change, negative = inhibition, actives largely listed as inhibitors; 370,000 compounds, 0.041% hits; AmpC hydrolysis of nitrocefin, absorbance 480 nm, 0.01% Triton; P00811;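 also: 0% = no-compound wells and -100% = no-enzyme wells; nearly all actives have a fitted effect of over 25% in size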
Target sequence (P00811 whole entry, looked up): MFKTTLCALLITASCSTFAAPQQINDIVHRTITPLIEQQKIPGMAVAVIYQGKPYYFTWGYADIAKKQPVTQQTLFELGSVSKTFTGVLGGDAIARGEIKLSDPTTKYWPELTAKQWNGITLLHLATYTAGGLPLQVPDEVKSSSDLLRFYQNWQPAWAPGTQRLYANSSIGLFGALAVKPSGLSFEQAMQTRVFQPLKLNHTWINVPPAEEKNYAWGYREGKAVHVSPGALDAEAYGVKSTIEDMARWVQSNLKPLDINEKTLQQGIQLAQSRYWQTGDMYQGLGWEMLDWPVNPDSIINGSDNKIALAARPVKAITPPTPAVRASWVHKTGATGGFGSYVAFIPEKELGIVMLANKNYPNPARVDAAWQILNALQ
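20 mM phosphate pH 7.0 + 0.01% (detergent screen) or 0.0001% Triton X-100; 5.3 nM AmpC reagent; cpd preinc 15 min RT; nitrocefin (800 uM stock) to start; A480 q20 s × 4 min; Activity was normalised to no-enzyme and no-compound control wells.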
Pf growth 96h – Primary qHTS for delayed death inhibitors of the malarial parasite plastid, 96 hour incubation; AID 504834, 2011; Potency, µM (series often up to 28.7 µM), without a hit: at the highest dose activity change, negative = inhibition, actives largely listed as inhibitors; 320,000 compounds, 6.9% hits; P. falciparum luciferase reporter growth, 96 h
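Infected RBCs, 2% Hct / 0.05% parasitemia final; luciferase-reporter P. falciparum; cpd 96 h, 37 C, 5% CO2; luciferase detection reagent; luminescence.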
AMA1-RON2 inh – qHTS for Inhibitors of AMA1-RON; Towards Development of Antimalarial Drug Lead: Primary Screen | Potency, µM (series often up to 58.2 µM), without a hit: at the top dose activity change, negative = inhibition, actives largely listed as inhibitors | 360,000 compounds, 0.2% hits | AlphaScreen AMA1-biotinylated RON2 peptide binding | AID 720542, 2013 | Plasmodium falciparum AMA1 (3D7) - RON2 peptide interaction;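 also: 0% = vehicle wells and -100% = peptide control; nearly all actives have a fitted effect of over 45% in size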
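AMA1 (3D7) with his tag at 25 nM final met compounds first, then biotinylated RON2 peptide at 25 nM; detection used donor plus acceptor beads, 10 µg/mL apiece, read by AlphaScreen after 30 min at room temperature.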
AmpC no deterg – qHTS Inhibitors of AmpC Beta-Lactamase (assay without detergent); 330,000 compounds, 0.52% hits; Potency, µM (top dose mostly 57.1 µM), for the others: at the highest dose activity change, negative = inhibition, hits mostly inhibitors; AmpC nitrocefin hydrolysis, absorbance 480 nm, 0.0001% Triton; P00811;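 also: plate controls were no compound for no effect and no enzyme for full effect; nearly all actives have a fitted effect of over 20% in size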
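20 mM phosphate pH 7.0 + 0.01% (detergent screen) or 0.0001% Triton X-100; 5.3 nM AmpC reagent; cpd preinc 15 min RT; nitrocefin (800 uM stock) to start; A480 q20 s × 4 min; Activity was normalised to no-enzyme and no-compound control wells.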
Pf growth 48h – Primary qHTS for delayed death inhibitors of the malarial parasite plastid, 48 hour incubation; P. falciparum luciferase growth in erythrocytes, 48 h; Potency, µM (doses to about 28.7 µM), for the others: top-dose activity change, negative = inhibition, usual class: inhibitors; 310,000 compounds, 5.9% hits; AID 504832, 2011
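A one-generation exposure of luciferase-tagged malaria parasites in RPMI 1640/Albumax erythrocyte culture, 37 C and 5% CO2. Inhibition is inferred from decreased luminescence after adding detection reagent.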
* = called active by the depositor; [ ] = dose if it differs, or a comment. Calls follow the shape of the dose curve; as a rule, active = well fitted curve in the direction sought with a large enough effect; inconclusive = small, poorly fitted or top-dose-only effect, or another doubt; inactive = no such curve, though single readings can be large; an effect the other way counts as inactive or inconclusive. Unless noted, % is scaled to controls: 0 for no effect and ±100 for the full control effect; potency is read from the fitted curve at half-maximal effect.

What do the screens show for `O=C(NNC(=O)C(c1ccccc1)c1ccccc1)c1ccccn1`?
HCV inh: 6.3µM*; AmpC inh detg: -1%; Pf growth 96h: 2.6µM*; AMA1-RON2 inh: 75%; AmpC no deterg: -24%; Pf growth 48h: 3.7µM*

What do the screens show for `CCNC(=S)N(CCc1ccccc1C)Cc1cc2cc(OC)c(OC)cc2[nH]c1=O`?
HCV inh: -2%; AmpC inh detg: -11%; Pf growth 96h: inconclusive; AMA1-RON2 inh: 1%; AmpC no deterg: 229%; Pf growth 48h: inconclusive

What do the screens show for `Cn1c(Cn2c(=O)sc3ccccc32)nnc1SCc1ccccc1F`?
HCV inh: -8%; AmpC inh detg: -10%; Pf growth 96h: 12µM*; AMA1-RON2 inh: 0%; AmpC no deterg: 2%

Results for COC(=O)CCC(=O)OC1(C)C(=O)C2=CN(CCCOC(C)C)C(c3ccc(OC)cc3)=CC2=C(Br)C1=O (centres undefined) ?
HCV inh: -8%; AmpC inh detg: -5%; Pf growth 96h: 12µM*; AMA1-RON2 inh: -17%; AmpC no deterg: 161%; Pf growth 48h: inconclusive

What do the screens show for `CC1CN(S(=O)(=O)c2cccc(C(=O)OCC(=O)NCc3ccccc3)c2)CC(C)O1` (centres undefined)?
HCV inh: 18%; AmpC inh detg: inconclusive; Pf growth 96h: inconclusive; AMA1-RON2 inh: 1%; AmpC no deterg: 11%; Pf growth 48h: inconclusive

Results for CCC1SC2=NC(C)=C(C(=O)OCC(C)C)C(/C=C/c3ccccc3OC)N2C1=O (centres undefined) ?
HCV inh: -8%; AmpC inh detg: inconclusive; Pf growth 96h: 12µM*; AMA1-RON2 inh: 0%; AmpC no deterg: -1%; Pf growth 48h: inconclusive

Results for CCCCC(=O)Nc1nc(C)c(-c2csc(Nc3cc(OC)ccc3OC)n2)s1 ?
HCV inh: 10µM*; AmpC inh detg: -2%; Pf growth 96h: inconclusive; AMA1-RON2 inh: -7%; AmpC no deterg: -32%; Pf growth 48h: 1µM*

Results for CC(=O)OC(c1nc2ccccc2c(=O)n1C1CC2(OC1=O)c1ccccc1N1C(=O)C(C)(C)N(O)C12)C(C)C (centres undefined) ?
HCV inh: inconclusive; AmpC inh detg: 0%; Pf growth 96h: 10µM*; AMA1-RON2 inh: -1%; AmpC no deterg: 151%; Pf growth 48h: 2.1µM*

How did CN(C)c1ccc(NC(=O)Nc2csc3ccccc23)cc1 do in these assays?
HCV inh: -29%; AmpC inh detg: 4%; Pf growth 96h: 5.2µM*; AMA1-RON2 inh: -27%; AmpC no deterg: -49%; Pf growth 48h: inconclusive

How did O=C(NCC1CCCO1)C1CCN(C(=O)c2ccc(Br)cc2)CC1 (centres undefined) do in these assays?
HCV inh: 17%; AmpC inh detg: -1%; Pf growth 96h: 55%; AMA1-RON2 inh: 2%; AmpC no deterg: 4µM*; Pf growth 48h: 2%

How did COc1ccccc1OCC(=O)NCC(c1ccc(Cl)cc1)N1CCCCC1 (centres undefined) do in these assays?
AmpC inh detg: -3%

What do the screens show for `COc1ccc(C2SCC(=O)Nc3c2c(C)nn3C2CCOC(C)(C)C2)cc1` (centres undefined)?
HCV inh: 20%; AmpC inh detg: 3%; Pf growth 96h: 6%; AMA1-RON2 inh: 1%; AmpC no deterg: 19%; Pf growth 48h: -6%

What do the screens show for `Cn1nc(C(=O)OCC(=O)c2ccccc2)c2ccccc2c1=O`?
HCV inh: -1%; AMA1-RON2 inh: 8%[11.6 µM]; AmpC no deterg: -1%

What do the screens show for `Cc1cc(C)nc(N2CCN(C(=O)c3ccc(S(=O)(=O)N4CCCCCC4)cc3)CC2)n1`?
HCV inh: 11µM*; AmpC inh detg: 4%; Pf growth 96h: -16%; AMA1-RON2 inh: -4%; AmpC no deterg: -8%; Pf growth 48h: -4%

How did CC1(C)C=Cc2cc3ccc(=O)oc3cc2O1 do in these assays?
HCV inh: -7%; AmpC inh detg: 3%; Pf growth 96h: inconclusive; AMA1-RON2 inh: 2%; AmpC no deterg: -27%; Pf growth 48h: 84%

What do the screens show for `CC(C)Nc1ccc(Nc2ccccc2)cc1`?
HCV inh: inconclusive; AmpC inh detg: inconclusive; Pf growth 96h: 2.6µM*; AMA1-RON2 inh: inconclusive; AmpC no deterg: -33%; Pf growth 48h: 4.1µM*

Results for CCc1ccc(NC(=O)Cn2cnc3sc(C)c(S(=O)(=O)N4CCC(C)CC4)c3c2=O)cc1 ?
AmpC inh detg: -9%

How did O=C(c1ccc2c(=O)n(Cc3ccc4c(c3)OCO4)c(=O)[nH]c2c1)N1CCN(c2ccccc2)CC1 do in these assays?
HCV inh: 16%; AmpC inh detg: -1%; Pf growth 96h: 12µM*; AMA1-RON2 inh: 7%; AmpC no deterg: -12%; Pf growth 48h: -9%

What do the screens show for `c1ccc2c(-c3ccncc3)c[nH]c2c1`?
HCV inh: 7.9µM*; AmpC inh detg: 4%; AMA1-RON2 inh: 8%; AmpC no deterg: -13%; Pf growth 48h: inconclusive

How did Cc1nc2cccnc2n1-c1cccc(C(=O)NCc2cccc(Cl)c2)c1 do in these assays?
AmpC inh detg: -4%

Results for CCSc1ncc(Cl)c(C(=O)Nc2sc3c(c2C(=O)NCc2cccnc2)CCCC3)n1 ?
HCV inh: 10µM*; AmpC inh detg: 2%; Pf growth 96h: inconclusive; AMA1-RON2 inh: -9%; AmpC no deterg: 55%; Pf growth 48h: inconclusive

Results for CCOc1ccc(OC(=O)c2cn(-c3cccc(OC)c3)c(=O)c3ccccc23)cc1 ?
AmpC inh detg: 3%

What do the screens show for `CCOC(=O)c1c(NC(=O)CN2CCCCC2)sc2c1CCN(C(=O)OCC)C2`?
HCV inh: 10µM*; AmpC inh detg: -1%; Pf growth 96h: 5.2µM*; AMA1-RON2 inh: 8%; AmpC no deterg: 115%; Pf growth 48h: 10µM*

How did CCn1c(CC2C(=O)N(C)c3ccccc32)nc2ccccc2c1=O (centres undefined) do in these assays?
AmpC inh detg: 16%

How did COc1cc(NS(=O)(=O)c2ccc(C)cc2)c2ncccc2c1 do in these assays?
HCV inh: inconclusive; AmpC inh detg: -11%; Pf growth 96h: -3%; AMA1-RON2 inh: -9%; AmpC no deterg: -8%; Pf growth 48h: 2.3µM*
